In the library only some 1.7% were active in any assay of this set; here they are far more common.
GLP1R cytotox = cytotoxicity in counter-screen for GLP-1R inverse agonists; HEK293 cAMP-luciferase reporter cells, luminescence, 24 h; Potency, µM (titrated, usually from 38.3 µM), actives largely listed as inhibitors; 410,000 compounds, 0.13% hits;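 also: loss of luciferase light is scored as toxicity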
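Step one: seed cells (200 cells/uL, DMEM with 10% Nu serum, 1% pen-strep). Step two: 12-hour incubation at 37 deg C. Step three: pin 23 nL compound, incubate 24 hr. Step four: add luciferase reagent, read luminescence 12 min later.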
PTHR1 ag = PTHR1 (human) receptor agonism; HEK293 GP2 PTHR1 cells, GloSensor cAMP luminescence, 1 h; Potency, µM (doses to about 115 µM), usual class: activators; 410,000 compounds, 0.075% hits; also: nearly all actives have a fitted effect of over 55% in size
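HEK-293-derived GP2 cells expressing PTHR1 and a GloSensor cAMP reporter, 3,000/well, plated overnight, given luciferin plus IBMX (each 0.5 mM as added) for 1 h at 37 °C, then compound for 1 h at 37 °C. Luminescence was read after 15 min at room temperature.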
GLP1R inv ag = inverse agonists of human GLP-1 receptor; P43220; AID 624417; 410,000 compounds, 1.6% hits; Potency, µM (top dose mostly 38.3 µM), most hits filed as inhibitors; HEK293 GLP-1R CRE-luciferase, luminescence, 24 h; GLP-1R form is constitutively active; also: nearly all actives have a fitted effect of over 55% in size
Target sequence (P43220 whole entry, looked up): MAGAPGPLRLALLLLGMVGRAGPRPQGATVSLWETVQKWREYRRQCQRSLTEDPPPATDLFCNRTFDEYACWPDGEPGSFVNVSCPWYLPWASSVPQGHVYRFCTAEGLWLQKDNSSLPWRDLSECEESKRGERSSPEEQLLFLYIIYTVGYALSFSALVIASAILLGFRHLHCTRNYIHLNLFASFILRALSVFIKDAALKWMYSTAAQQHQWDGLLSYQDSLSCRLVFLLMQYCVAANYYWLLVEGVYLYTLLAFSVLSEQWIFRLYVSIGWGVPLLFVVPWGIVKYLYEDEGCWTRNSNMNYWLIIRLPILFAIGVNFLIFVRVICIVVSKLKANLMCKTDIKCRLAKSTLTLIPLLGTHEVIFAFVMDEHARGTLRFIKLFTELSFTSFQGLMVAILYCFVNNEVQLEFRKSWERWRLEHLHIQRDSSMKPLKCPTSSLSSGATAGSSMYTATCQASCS
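Inverse agonism was detected as reduced cAMP-driven luciferase luminescence after 24 h compound treatment. The cells were HEK293 clones expressing constitutively active human GLP-1R with the reporter. Reporter-only and GPR119 cell lines served as counterscreen controls.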
GLP-1R agonist = agonists of human GLP-1 receptor; HEK293 GLP-1R CRE-luciferase, luminescence, 4-6 h; cells express a hypersensitive GLP-1R form; 380,000 compounds, 0.007% hits; Potency, µM (doses to about 45.6 µM), hits mostly activators; P43220
Large screens that a line does not name were inactive. Calls follow the shape of the dose curve; as a rule, active = well fitted curve in the direction sought with a large enough effect; inconclusive = small, poorly fitted or top-dose-only effect, or another doubt; inactive = no such curve, though single readings can be large; an effect the other way counts as inactive or inconclusive.

CCC/C(=C1/c2ccccc2C(=O)N1c1ccccc1)c1ccc(O[C@@H]2CCCCO2)cc1	GLP1R inv ag 13µM
Cc1ccc(CC(=O)NCCC(=O)O)cc1	none
O=C(/C=C/c1ccccc1)NCCO	none (no result: GLP1R cytotox, PTHR1 ag, GLP1R inv ag)
CC(=O)c1nc2ccccc2n1CCc1ccccc1	GLP1R inv ag inconclusive
COCCCNCCCOc1ccc(Cl)cc1C(C)(C)C	GLP1R cytotox inconclusive, GLP1R inv ag 5.62µM
C=CCOC(=O)C(C#N)c1nc2ccccc2nc1N1CCC(C(=O)OCC)CC1 (configuration not stated)	GLP1R inv ag 6.3µM
CCCCN1CC(COCc2ccccc2)Oc2cccc(Oc3cc(C)c(C)c(C)c3)c2S1(=O)=O (configuration not stated)	GLP1R inv ag 2.8µM
Cc1cccc(C)c1NC(=S)N(CCN1CCCCCC1)Cc1ccco1	GLP1R inv ag 10µM
CC(C)c1ccccc1NS(=O)(=O)c1cccs1	GLP1R inv ag inconclusive
COc1ccc(C(CCNCc2ccc(N(C)C)cc2)c2ccccc2OC)cc1 (configuration not stated)	GLP1R cytotox inconclusive, GLP1R inv ag 10µM
COc1ccc(N(CC(=O)N2CCN(c3ccc(Cl)cc3)CC2)S(=O)(=O)c2c(C)n[nH]c2C)cc1	GLP1R inv ag 11µM
O=C(CSc1nnc(CNC(=O)c2cccc(C(F)(F)F)c2)o1)NC1CCCC1	none
COc1ccc2c(c1)c(CC(=O)Nc1ccccc1OC)c(C)n2C(=O)c1ccc(Cl)cc1	GLP1R inv ag 10µM
O=C(N/N=C\c1c(O)ccc2ccccc12)c1ccc(O)cc1	GLP1R cytotox inconclusive, GLP1R inv ag inconclusive
CCC(C(=O)O)C1OC(C(C)C(O)C(C)C(=O)C(CC)C2OC3(C=CC(O)C4(CCC(C)(C5CCC(O)(CC)C(C)O5)O4)O3)C(C)CC2C)C(C)CC1C (configuration not stated)	none (no result: GLP1R cytotox, PTHR1 ag, GLP1R inv ag)
CCOC(=O)c1sc(NC(=O)Cn2nnc3sc4c(c3c2=O)CCCC4)nc1C	none
CCn1cc(CN2CCCC(C(=O)c3ccc(-c4ccccc4)cc3)C2)cn1 (configuration not stated)	GLP1R inv ag 8.9µM
CC1=C(CO)C(=O)OC([C@@H](C)C2CC[C@H]3C4C[C@H]5O[C@]56[C@@H](O)C=CC(=O)[C@]6(C)C4CC[C@]23C)C1 (some centres not stated)	GLP1R cytotox 12.6µM
O=C(CCSc1nnc(-c2ccco2)o1)N1CCOCC1	none
S=C1NCN(C2CCCCC2)CN1CCc1ccccc1	GLP1R cytotox inconclusive, GLP1R inv ag inconclusive
NS(=O)(=O)c1ccc(CCNCC(=O)NC2CC2)cc1	none
O=C1c2ccccc2-c2onc3c(N4CCN(CCO)CC4)cc(N4CCN(C(=O)c5ccco5)CC4)c1c23	GLP1R cytotox inconclusive, GLP1R inv ag 11.2µM
C=CCN(c1ccccc1)S(=O)(=O)c1ccc2c(c1)NC(=O)C(C)S2 (configuration not stated)	GLP1R inv ag 7.1µM
Cc1cc(NC(=O)CSc2nc(-c3ccco3)cc(C(F)(F)F)n2)n(-c2ccccc2)n1	none
CCc1ccc(CNC(=O)C2CCN(c3nc4ccccc4nc3C(F)(F)F)CC2)cc1	none (no result: GLP-1R agonist)
CC(C)(C)c1ccc(C(=O)NC2(C(F)(F)F)NC(=O)N(CCc3ccccc3)C2=O)cc1 (configuration not stated)	GLP1R inv ag 12.6µM
CCCNC(=O)c1cccc(Cn2nc(C)c(Br)c2C)c1	GLP1R inv ag inconclusive
O=[N+]([O-])c1cc(C(F)(F)F)ccc1NCCc1c[nH]c2ccc(O)cc12	none
CCc1ccc(N2CCn3c2nc2c3c(=O)n(CCc3ccccc3)c(=O)n2C)cc1	PTHR1 ag 50µM (no result: GLP-1R agonist)
CC(C)(C)c1ccc(C(=O)CCCN2CCC(OC(c3ccccc3)c3ccccc3)CC2)cc1	none (no result: GLP1R cytotox, PTHR1 ag, GLP1R inv ag)
Cc1ccc(CSCCNC(=O)CCSc2ccccc2)cc1	GLP1R inv ag 10µM
CC[C@H]1OC(=O)C[C@@H](O)[C@H](C)[C@@H](O[C@@H]2O[C@H](C)C[C@H](N(C)C)[C@@H]2O)[C@@H](CC=O)C[C@@H](C)C(=O)/C=C\[C@]2(C)O[C@H]2[C@@H]1C	none (no result: GLP1R cytotox, PTHR1 ag, GLP1R inv ag)
Cc1cc(C)nc(N/N=C/C=C/c2ccccc2)n1	GLP1R cytotox 11µM, GLP1R inv ag inconclusive
CCc1ccc(NC(=S)NC2CC3CCCC(C2)N3Cc2ccccc2)cc1 (configuration not stated)	GLP1R cytotox inconclusive, GLP1R inv ag inconclusive
Cc1nn(Cc2ccc(Cl)c(Cl)c2)c(C)c1NC(=O)c1cc(CC(C)C)on1	GLP1R inv ag 3.2µM
CCCCN1CC(COCc2ccccc2)Oc2cccc(Oc3ccc(C)cc3)c2S1(=O)=O (configuration not stated)	GLP1R inv ag 7.9µM
C(=C\c1ccc2ccccc2n1)/c1ccccc1	PTHR1 ag inconclusive, GLP1R inv ag 10µM
CCCNCC1C(Oc2ccc(Cl)cc2Cl)C(=O)N1c1cccc(C)c1C (configuration not stated)	GLP1R cytotox inconclusive, GLP1R inv ag inconclusive
Cc1ccccc1-c1nc(CS(=O)(=O)CC(=O)NCc2ccco2)c(C)o1	none
O=[N+]([O-])c1ccc(/C=C/c2ccc3cccc(O)c3n2)cc1	none
CN(C)C(=O)N1CCN(S(=O)(=O)c2ccc3ccccc3c2)CC1	none
CC(C)c1ccc(NC2CCCN(C(=O)CCN3CCCC3=O)C2)cc1 (configuration not stated)	none
COC(=O)c1c(NC(=O)CS(=O)(=O)c2ccccc2)sc(C)c1C	GLP1R inv ag inconclusive
CCCC1=Nc2cc(C(=O)NCc3ccccc3)ccc2Sc2ccccc21	GLP1R inv ag 4µM (no result: GLP-1R agonist)
O=C(N/N=C/c1cccc(Oc2ccccc2)c1)c1cccc(O)c1	GLP1R cytotox inconclusive, GLP1R inv ag inconclusive
CC(C)(C)c1ccc(C(=O)c2c[nH]c(C(=O)NCc3cccnc3)c2)cc1	none
C(=C\c1ccccc1)/CSc1nnc(-c2ccncc2)n1Cc1ccco1	none
CC(C)N1CCC1(C)C(=O)Nc1nccc2cccnc12 (configuration not stated)	none
S=C(NNc1ccc2ccccc2c1)NC1CCCCC1	GLP1R cytotox inconclusive, GLP1R inv ag 10µM
CC(=O)c1ccc(S(=O)c2ccccc2)cc1 (configuration not stated)	none
CC1=NN(C(=O)CSCc2ccccc2)C(O)(c2ccc(F)cc2)C1 (configuration not stated)	GLP1R inv ag 7.94µM
Cc1ccccc1OCC(=O)Nc1ccc(N2CCN(C)CC2)c(Cl)c1	GLP1R inv ag 4.5µM
CCN(CC)c1ccc(NC(=O)C2CC3CCC2C3)cc1 (configuration not stated)	GLP1R inv ag 7.9µM
